The source of these data is PubChem BioAssay.

Molecules are shown by their SMILES. For part of these data: Entries with a potency or affinity are not part of this list. The source made the active and inactive calls.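 Rule for the calls, unless noted: active = fitted half-maximal concentration within the tested dose range, moderate curve steepness, a statistically real signal drop, and little compound fluorescence or tag-binding interference; inactive = the rest.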

Experiment [1] deals with Cell division control protein 42 homolog (Homo sapiens) (UniProt P60953). The experiment is described as follows: activated mutant Cdc42 GTP-binding inhibitors, dose response, biochemical, multiplex bead flow cytometry, Bodipy-FL-GTP (AID 1333). A general note: Flow cytometry measures light scatter and fluorescence of single cells or particles in a stream.
Cell division control protein 42 homolog (Homo sapiens), sequence (P60953 whole entry, looked up): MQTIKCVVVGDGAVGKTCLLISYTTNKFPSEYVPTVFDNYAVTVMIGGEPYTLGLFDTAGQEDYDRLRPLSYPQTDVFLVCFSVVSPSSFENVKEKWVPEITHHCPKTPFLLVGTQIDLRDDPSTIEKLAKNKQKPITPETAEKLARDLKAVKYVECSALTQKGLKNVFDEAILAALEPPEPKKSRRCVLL
The target is the same in experiment [2]. Description: wildtype Cdc42 GTP-binding inhibitors, dose response, biochemical, multiplex bead flow cytometry, Bodipy-FL-GTP (AID 1334;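 active = fitted half-maximal concentration within the tested range, moderate curve steepness, significant signal drop, and little compound fluorescence or bead-linkage interference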). Conditions: bead-based flow cytometry, Bodipy-FL-GTP binding to GST-Cdc42; at 100 µM (top of the series) unless noted.
Experiment [3] deals with GTPase HRas (Homo sapiens) (UniProt P01112). The experiment is described as follows: inhibitors of GTP binding to wildtype Ras, dose response, biochemical, multiplex bead flow cytometry (AID 1335;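 active = fitted half-maximal concentration within 10 nM to 100 µM, steepness 0.5 to 2, significant signal drop, low assay interference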). Conditions: bead-based flow cytometry, Bodipy-GTP binding to GST-Ras; at 100 µM (top of the series) unless noted.
GTPase HRas (Homo sapiens), sequence (P01112 whole entry, looked up): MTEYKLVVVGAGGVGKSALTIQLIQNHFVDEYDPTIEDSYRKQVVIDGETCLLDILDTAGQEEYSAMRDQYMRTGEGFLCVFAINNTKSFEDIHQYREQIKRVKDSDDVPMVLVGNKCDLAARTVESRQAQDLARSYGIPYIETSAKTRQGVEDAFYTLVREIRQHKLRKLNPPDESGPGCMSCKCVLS
The test system of experiment [4] is Ras-related protein Rab-7a (dog), GTP binding. The experiment is described as follows: Rab7 GTP binding inhibitors, potency, dose response, biochemical, wildtype, multiplex bead flow cytometry (AID 1336; call rule not given here).
Experiment [5] has as its target Ras-related C3 botulinum toxin substrate 1 (Homo sapiens) (UniProt P63000). The experiment is described as follows: wildtype Rac1 GTP binding inhibitors, dose response, biochemical, multiplex bead flow cytometry (AID 1340;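 active = dose curve with midpoint inside tested range, moderate steepness, plateau gap beyond fit error, low compound glow and bead-link interference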). The settings on record: GST-Rac1 beads, Bodipy-FL-GTP binding; at 100 µM (top of the series) unless noted.
Experiment [6] addresses GTPase HRas (Homo sapiens) (UniProt P01112). Description: activated Ras mutant GTP binding inhibitors, dose response, biochemical, multiplex bead flow cytometry (AID 1341;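 active = dose-response curve with midpoint inside the tested range, moderate steepness, significant amplitude and little compound fluorescence or bead-attachment interference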;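 note: GST-tagged constitutively activated Ras mutant immobilized on beads and multiplexed with other GTPases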).

As for `Cc1ccc(-n2c(=O)[nH]c3c(oc4ccccc43)c2=O)cc1`, the call in experiment [1], in experiment [4] and in experiment [6] was inactive. Further, in experiment [2], the fluorescence, percent of control (lower = inhibition) was 34.8%. This compound displayed a GTP binding, percent of control in experiment [3] of 78.7%. In addition, in experiment [5], the GTP binding signal, raw median fluorescence (lower = inhibition) (MCF (arbitrary fluorescence units)) is 332.

On to `CCOC(=O)N1CCC(NC(=O)c2ccc3nc4ccccc4c(=O)n3c2)CC1`, for which the result in experiment [1], in experiment [4] and in experiment [6] was inactive. Moreover, in experiment [2], the fluorescence, percent of control (lower = inhibition) is 97.6%. The compound also yielded a GTP binding, percent of control in experiment [3] of 122%. Further, in experiment [5], the GTP binding signal, raw median fluorescence (lower = inhibition) (MCF (arbitrary fluorescence units)) stood at 152.

`NC1=NC(=O)/C(=C/c2cn(CCC(=O)O)nc2-c2ccc(Cl)cc2)S1`: the compound was called inactive in experiment [1], in experiment [4] and in experiment [6]. The fluorescence, percent of control (lower = inhibition) in experiment [2] is 18.2%. The GTP binding, percent of control in experiment [3] was determined as 42.4%. Also, the GTP binding signal, raw median fluorescence (lower = inhibition) (MCF (arbitrary fluorescence units)) in experiment [5] worked out at 65.5.

Consider `C=CCNC(=O)c1cc2c(=O)n3cc(C)ccc3nc2nc1NCC1CCCO1` (stereo unspecified), for which the call in experiment [1], in experiment [4] and in experiment [6] was inactive. Further, the fluorescence, percent of control (lower = inhibition) in experiment [2] was 51.6%. The same compound had a GTP binding, percent of control in experiment [3] of 58.6%. The compound also yielded a GTP binding signal, raw median fluorescence (lower = inhibition) (MCF (arbitrary fluorescence units)) in experiment [5] of 226.

As to `O=C(O)COc1ccccc1/C=N/NC(=O)c1cccc(S(=O)(=O)Nc2cccc(Cl)c2)c1`, the result in experiment [1], in experiment [4] and in experiment [6] was inactive. Besides, in experiment [2], the fluorescence, percent of control (lower = inhibition) amounted to 36.3%. Besides, in experiment [3], the GTP binding, percent of control amounted to 79.8%. This compound also yielded a GTP binding signal, raw median fluorescence (lower = inhibition) (MCF (arbitrary fluorescence units)) in experiment [5] of 124.

For `Cc1cccc(COc2nc3ccccc3cc2C(=O)O)c1`, the result in experiment [1], in experiment [4] and in experiment [6] was inactive. For the same compound, the fluorescence, percent of control (lower = inhibition) in experiment [2] stood at 54.8%. The GTP binding, percent of control in experiment [3] came out at 213%. Besides, the GTP binding signal, raw median fluorescence (lower = inhibition) (MCF (arbitrary fluorescence units)) in experiment [5] amounted to 52.2.

For `O=C(O)c1cccnc1SCc1cccc(Cl)c1`, the result in experiment [1], in experiment [4] and in experiment [6] was inactive. In addition, in experiment [2], the fluorescence, percent of control (lower = inhibition) amounted to 102%. In experiment [3], this compound registered a GTP binding, percent of control of 117%. In experiment [5], this compound returned a GTP binding signal, raw median fluorescence (lower = inhibition) (MCF (arbitrary fluorescence units)) of 79.9.

With `Cc1ccc(S(=O)(=O)N(C)C)cc1NC(=O)COC(=O)c1ccc(Cl)cc1`, the result in experiment [1], in experiment [4] and in experiment [6] was inactive. For the same compound, the fluorescence, percent of control (lower = inhibition) in experiment [2] turned out to be 39.2%. The same compound came in with a GTP binding, percent of control in experiment [3] of 86%. In experiment [5], this compound gave a GTP binding signal, raw median fluorescence (lower = inhibition) (MCF (arbitrary fluorescence units)) of 265.

As to `CCOC(=O)N1CCN(Cc2cn[nH]c2-c2cc3ccccc3o2)CC1`, the result in experiment [1], in experiment [4] and in experiment [6] was inactive. Besides, the fluorescence, percent of control (lower = inhibition) in experiment [2] was found to be 34.4%. This compound registered a GTP binding, percent of control in experiment [3] of 82.1%. In experiment [5], this compound registered a GTP binding signal, raw median fluorescence (lower = inhibition) (MCF (arbitrary fluorescence units)) of 246.

Turning to `CC(C)(C)NC(=O)CSc1nccn1Cc1ccccc1`, the compound was called inactive in experiment [1], in experiment [4] and in experiment [6]. In addition, the fluorescence, percent of control (lower = inhibition) in experiment [2] worked out at 33.3%. In experiment [3], the GTP binding, percent of control stood at 78.6%. Further, in experiment [5], the GTP binding signal, raw median fluorescence (lower = inhibition) (MCF (arbitrary fluorescence units)) was determined as 144.

Take `COC(=O)c1cc(NC(=O)c2cccc(Cl)c2)c(=O)oc1/C=C/Nc1cc(C)cc(C)c1`: the call in experiment [1], in experiment [4] and in experiment [6] was inactive. Also, the fluorescence, percent of control (lower = inhibition) in experiment [2] is 193%. Moreover, the GTP binding, percent of control in experiment [3] was determined as 237%. The compound further returned a GTP binding signal, raw median fluorescence (lower = inhibition) (MCF (arbitrary fluorescence units)) in experiment [5] of 563.

As for `CCOc1nnc(C)c2c(C)n(-c3ccc(Cl)cc3)nc12`, the call in experiment [1], in experiment [4] and in experiment [6] was inactive. The fluorescence, percent of control (lower = inhibition) in experiment [2] was determined as 52.2%. The compound further registered a GTP binding, percent of control in experiment [3] of 66.3%. Moreover, the GTP binding signal, raw median fluorescence (lower = inhibition) (MCF (arbitrary fluorescence units)) in experiment [5] stood at 197.

`CCc1ccc(OCc2cccc(C(=O)O)c2)cc1`: the outcome in experiment [1], in experiment [4] and in experiment [6] was inactive. Besides, the fluorescence, percent of control (lower = inhibition) in experiment [2] amounted to 58.6%. The compound also yielded a GTP binding, percent of control in experiment [3] of 87.5%. In experiment [5], this compound returned a GTP binding signal, raw median fluorescence (lower = inhibition) (MCF (arbitrary fluorescence units)) of 32.6.

For `COc1ccc(C2(CNC(=O)C(c3ccccc3)c3ccccc3)CCOCC2)cc1OC`, the call in experiment [1], in experiment [4] and in experiment [6] was inactive. For the same compound, the fluorescence, percent of control (lower = inhibition) in experiment [2] is 34%. Further, the GTP binding, percent of control in experiment [3] amounted to 80.6%. The compound further yielded a GTP binding signal, raw median fluorescence (lower = inhibition) (MCF (arbitrary fluorescence units)) in experiment [5] of 276.

Turning to `Cc1cc(Cl)ccc1OCC(=O)OCC(=O)Nc1ccc(F)c([N+](=O)[O-])c1`, the outcome in experiment [1], in experiment [4] and in experiment [6] was inactive. Moreover, the fluorescence, percent of control (lower = inhibition) in experiment [2] stood at 53%. This compound also registered a GTP binding, percent of control in experiment [3] of 70.9%. In addition, the GTP binding signal, raw median fluorescence (lower = inhibition) (MCF (arbitrary fluorescence units)) in experiment [5] was found to be 0.

On to `Cc1ccc(C)c(N2CCN(C(=O)CN(C)S(=O)(=O)c3ccc4c(c3)CCC(=O)N4)CC2)c1`, for which the compound was classed as inactive in experiment [1], in experiment [4] and in experiment [6]. The fluorescence, percent of control (lower = inhibition) in experiment [2] worked out at 41.8%. For the same compound, the GTP binding, percent of control in experiment [3] was found to be 65.9%. The GTP binding signal, raw median fluorescence (lower = inhibition) (MCF (arbitrary fluorescence units)) in experiment [5] is 156.
